Source: ChEMBL document CHEMBL1961873, “Compounds: GSK PKIS; Assays: Nanosyn kinase panel” (2012)

molecular target: T1, Ephrin type-B receptor 3 (Homo sapiens) (UniProt P54753); settings: at 0.1 µM
T1 sequence (whole entry): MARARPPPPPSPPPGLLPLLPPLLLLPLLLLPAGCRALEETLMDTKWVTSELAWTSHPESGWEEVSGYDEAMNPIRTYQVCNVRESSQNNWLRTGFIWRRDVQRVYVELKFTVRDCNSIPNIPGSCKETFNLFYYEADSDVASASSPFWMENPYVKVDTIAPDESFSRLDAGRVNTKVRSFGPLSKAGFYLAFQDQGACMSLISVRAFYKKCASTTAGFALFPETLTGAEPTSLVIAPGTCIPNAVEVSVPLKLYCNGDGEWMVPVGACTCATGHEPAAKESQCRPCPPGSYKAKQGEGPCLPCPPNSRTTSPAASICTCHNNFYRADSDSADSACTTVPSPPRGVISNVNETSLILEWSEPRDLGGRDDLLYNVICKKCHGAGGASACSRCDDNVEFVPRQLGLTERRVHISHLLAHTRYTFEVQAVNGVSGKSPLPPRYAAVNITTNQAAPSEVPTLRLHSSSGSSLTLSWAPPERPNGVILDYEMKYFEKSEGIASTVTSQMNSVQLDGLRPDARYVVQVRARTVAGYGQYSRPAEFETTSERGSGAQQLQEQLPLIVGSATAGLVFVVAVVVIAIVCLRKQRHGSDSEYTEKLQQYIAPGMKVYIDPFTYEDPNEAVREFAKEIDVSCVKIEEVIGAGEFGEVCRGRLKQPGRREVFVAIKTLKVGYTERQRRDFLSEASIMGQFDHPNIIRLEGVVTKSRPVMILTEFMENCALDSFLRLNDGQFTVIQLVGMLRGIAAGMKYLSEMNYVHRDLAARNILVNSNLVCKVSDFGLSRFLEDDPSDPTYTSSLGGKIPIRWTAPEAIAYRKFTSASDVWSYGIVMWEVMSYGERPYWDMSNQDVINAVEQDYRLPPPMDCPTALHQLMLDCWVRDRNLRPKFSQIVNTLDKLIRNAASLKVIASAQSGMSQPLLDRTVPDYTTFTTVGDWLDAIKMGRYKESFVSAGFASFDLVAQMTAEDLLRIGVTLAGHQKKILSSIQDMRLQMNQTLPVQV

Structure (SMILES)	inhibition [%]
C[C@@H](Oc1cc(-n2cnc3ccc(OCC4CCN(C)CC4)cc32)sc1C(N)=O)c1ccccc1C(F)(F)F	-3.13
Cc1cc(O)cc(C)c1/C=C/c1cncc(C(=O)N(C)C)c1	5.26
c1ccc(Nc2ncc(-c3ccccc3)o2)cc1	2.14
COc1ccc(-c2nn3ncccc3c2-c2ccnc(Nc3cccc(C(F)(F)F)c3)n2)cc1	3.95
Cc1ccc(NC(=O)CC2CC2)cc1-c1ccc(C(=O)NCC2CC2)cc1	4.23
COC(=O)c1ccc2c(c1)C(=Cc1cc(Br)c(O)c(Br)c1)C(=O)N2	2.1
Cc1ccc2c(-c3ccnc(Nc4ccc5c(c4)OCCO5)n3)c(-c3ccc(C(F)(F)F)cc3)nn2n1	-0.21
COc1cc(/C=N/Nc2ncnc3c2cnn3C(C)C)ccc1O	2.7
Nc1ccc(C#Cc2cncnc2Nc2ccc(OCc3cccc(F)c3)c(Cl)c2)cc1	3.43
ON=C1CCc2cc(-c3nc(C4CCNCC4)[nH]c3-c3ccncc3)ccc21	2.51
COc1cccc(-n2ncc3c(N/N=C/c4ccc(C)cc4)ncnc32)c1	2.7
CCS(=O)(=O)c1ccc(OC)c(Nc2ncc(-c3cccc(OC)c3)o2)c1	3.22
CC(C)c1ccc2c(c1)NC(=O)/C2=N/Nc1ccc(S(N)(=O)=O)cc1	0.49
Cc1cc(Cl)cc2c1NC(=O)C2=NNc1ccc(S(N)(=O)=O)cc1	3.65
CC(C)c1ccc(Nc2nccc(-c3cnn4ncccc34)n2)cc1	6.52
N#Cc1cccc(Nc2nccc(-c3cnn4ncccc34)n2)c1	4.19
Oc1cccc(-c2nc(-c3ccccc3)[nH]c2-c2ccncc2)c1	9.06

Structure (SMILES)	inhibition [%]
CN1CCN(C(=O)c2ccc(NC(=O)Nc3ccc(N(C)c4ccnc(Nc5ccc(CS(C)(=O)=O)cc5)n4)cc3)cc2)CC1	2.73
COC(=O)Nc1nc2cc(Oc3ccc(NC(=O)Nc4cccc(Br)c4)cc3)ccc2[nH]1	5.42
COc1cccc(-n2ncc3c(N/N=C/c4ccc(S(C)(=O)=O)cc4)ncnc32)c1	-0.24
NS(=O)(=O)c1ccc(NC=C2C(=O)Nc3ccc4ncsc4c32)cc1	5.96
CS(=O)(=O)CCNCc1nc(-c2ccc3ncnc(Nc4ccc(OCc5cccc(C(F)(F)F)c5)cc4)c3c2)cs1	2.8
C[C@@H](Oc1cc(-n2cnc3ccc(OC[C@@H](O)CO)cc32)sc1C(N)=O)c1ccccc1Cl	-1.05
NS(=O)(=O)c1ccc(-c2cc3ccncc3cc2OCc2ccccc2)cc1	5.73
NS(=O)(=O)c1ccc(Nc2cc(-c3cccc(O)c3)n[nH]2)cc1	8.13
Cc1ccc(Nc2ccnc(Nc3cccc(C(N)=O)c3)n2)cc1O	0.29
COc1cccc(-n2nc(C)c3c(N/N=C(\C)c4ccncc4)ncnc32)c1	1.98
CCn1c(-c2nonc2N)nc2ccc(F)cc21	6.48
COc1cc2ncn(-c3cc(OCc4ccccc4S(C)(=O)=O)c(C#N)s3)c2cc1OC	5.99
COc1cc2ncnc(Nc3ccc(C)c(O)c3)c2cc1OC	6.58
NS(=O)(=O)c1cccc(-c2cc3ccncc3cc2OCc2ccccc2)c1	6.23
COC(=O)c1cncc(/C=C/c2c(C)cc(O)cc2C)c1	6.09
COc1cc(Nc2nccc(-c3cnn4ncccc34)n2)cc(OC)c1	3.58

molecular target: T1, Ephrin type-B receptor 3 (Homo sapiens); settings: at 1 µM

Structure (SMILES)	inhibition [%]
C[C@@H](Oc1cc(-n2cnc3ccc(OCC4CCN(C)CC4)cc32)sc1C(N)=O)c1ccccc1C(F)(F)F	-1.08
Cc1cc(O)cc(C)c1/C=C/c1cncc(C(=O)N(C)C)c1	5.69
c1ccc(Nc2ncc(-c3ccccc3)o2)cc1	6.32
COc1ccc(-c2nn3ncccc3c2-c2ccnc(Nc3cccc(C(F)(F)F)c3)n2)cc1	4.5
Cc1ccc(NC(=O)CC2CC2)cc1-c1ccc(C(=O)NCC2CC2)cc1	3.77
COC(=O)c1ccc2c(c1)C(=Cc1cc(Br)c(O)c(Br)c1)C(=O)N2	3.26
Cc1ccc2c(-c3ccnc(Nc4ccc5c(c4)OCCO5)n3)c(-c3ccc(C(F)(F)F)cc3)nn2n1	2.22
COc1cc(/C=N/Nc2ncnc3c2cnn3C(C)C)ccc1O	4.2
Nc1ccc(C#Cc2cncnc2Nc2ccc(OCc3cccc(F)c3)c(Cl)c2)cc1	3.54
ON=C1CCc2cc(-c3nc(C4CCNCC4)[nH]c3-c3ccncc3)ccc21	-3.73
COc1cccc(-n2ncc3c(N/N=C/c4ccc(C)cc4)ncnc32)c1	4.17
CCS(=O)(=O)c1ccc(OC)c(Nc2ncc(-c3cccc(OC)c3)o2)c1	2.36
CC(C)c1ccc2c(c1)NC(=O)/C2=N/Nc1ccc(S(N)(=O)=O)cc1	1.76
Cc1cc(Cl)cc2c1NC(=O)C2=NNc1ccc(S(N)(=O)=O)cc1	1.13
CC(C)c1ccc(Nc2nccc(-c3cnn4ncccc34)n2)cc1	2.55
N#Cc1cccc(Nc2nccc(-c3cnn4ncccc34)n2)c1	3.9
Oc1cccc(-c2nc(-c3ccccc3)[nH]c2-c2ccncc2)c1	19.3

Structure (SMILES)	inhibition [%]
CN1CCN(C(=O)c2ccc(NC(=O)Nc3ccc(N(C)c4ccnc(Nc5ccc(CS(C)(=O)=O)cc5)n4)cc3)cc2)CC1	3.2
COC(=O)Nc1nc2cc(Oc3ccc(NC(=O)Nc4cccc(Br)c4)cc3)ccc2[nH]1	7.66
COc1cccc(-n2ncc3c(N/N=C/c4ccc(S(C)(=O)=O)cc4)ncnc32)c1	-2.08
NS(=O)(=O)c1ccc(NC=C2C(=O)Nc3ccc4ncsc4c32)cc1	2.98
CS(=O)(=O)CCNCc1nc(-c2ccc3ncnc(Nc4ccc(OCc5cccc(C(F)(F)F)c5)cc4)c3c2)cs1	3.98
C[C@@H](Oc1cc(-n2cnc3ccc(OC[C@@H](O)CO)cc32)sc1C(N)=O)c1ccccc1Cl	-0.83
NS(=O)(=O)c1ccc(-c2cc3ccncc3cc2OCc2ccccc2)cc1	3.29
NS(=O)(=O)c1ccc(Nc2cc(-c3cccc(O)c3)n[nH]2)cc1	1.98
Cc1ccc(Nc2ccnc(Nc3cccc(C(N)=O)c3)n2)cc1O	-0.39
COc1cccc(-n2nc(C)c3c(N/N=C(\C)c4ccncc4)ncnc32)c1	0.96
CCn1c(-c2nonc2N)nc2ccc(F)cc21	4.6
COc1cc2ncn(-c3cc(OCc4ccccc4S(C)(=O)=O)c(C#N)s3)c2cc1OC	4.4
COc1cc2ncnc(Nc3ccc(C)c(O)c3)c2cc1OC	2.9
NS(=O)(=O)c1cccc(-c2cc3ccncc3cc2OCc2ccccc2)c1	4.28
COC(=O)c1cncc(/C=C/c2c(C)cc(O)cc2C)c1	11.8
COc1cc(Nc2nccc(-c3cnn4ncccc34)n2)cc(OC)c1	-3.61
